Test results reported in ChEMBL document CHEMBL1157539, “Thousands of chemical starting points for antimalarial lead identification” (Nature, 2010).

system: Plasmodium falciparum; test: GSK_TCMDC: Inhibition of Plasmodium falciparum Dd2 in whole red blood cells, using parasite LDH activity as an index of growth. Test compounds present at 2uM; format: functional

Q: For `COc1cc(Nc2nccc(N3CCC(NC(=O)C(C)c4ccc(Cl)cc4)C3)n2)cc(OC)c1OC` (stereo not given), which Inhibition is on record?
A: 90%

Q: With `Cc1cccc(Nc2c(-c3cc(Br)ccc3O)nc3ncccn23)c1` as the compound, how does the Inhibition read?
A: 98%

Q: How did the Inhibition turn out when `O=C(Nc1cccc(N2CCC(NCCCc3ccncc3)CC2)c1)c1cccc(C(F)(F)F)c1` was run?
A: 50%

Q: Which Inhibition does the source give for `Cc1[nH]cnc1-c1cccc(NC(=O)c2cc3ccccc3s2)c1` here?
A: 48%

Q: Which Inhibition does the source give for `COc1ccc(NC(=O)c2cc(NC(=O)C3(N)CC3)c(=O)n(Cc3ccc(C(N)=O)cc3)c2)cc1.O=C(O)C(F)(F)F` here?
A: 72%

Q: How did the Inhibition turn out when `Cc1ccc(NC(=O)c2ccc3ncccc3c2)cc1OC1CCN(Cc2ccco2)C1.O=C(O)C(F)(F)F` (stereo not given) was run?
A: 42%

Q: `CO/C(=C\C=C\c1cc2cc(Cl)c(Cl)cc2[nH]1)C(=O)NCCCN(C)CCN(C)c1ccccc1` was tested. Which Inhibition did it give?
A: 59%

Q: `COc1ccccc1Cn1ccnc1SCC(=O)Nc1cccc(C(F)(F)F)c1` was tested. Which Inhibition did it give?
A: 73%

Q: How did the Inhibition turn out when `N#Cc1ccc2c(c1)CCN(CCCn1c(-c3ccc4ccccc4c3)nc3ccncc31)CC2` was run?
A: 97%

Q: With `O=c1cc(NCCCNCc2cccc(C(F)(F)F)c2Cl)[nH]c2ccccc12` as the compound, how does the Inhibition read?
A: 24%

Q: For `CNCCCNCc1ccc(-c2ccc(F)c(Cl)c2)o1.Cl`, which Inhibition is on record?
A: 12%

Q: `CCCCCN1CCCN(Cc2cccc(NC(=O)c3cc4ccccc4s3)c2)CC1.O=C(O)C(F)(F)F` was tested. Which Inhibition did it give?
A: 30%

Q: `CCOc1ccc2nc3cc(NC(=O)c4ccco4)ccc3c(N)c2c1` was tested. Which Inhibition did it give?
A: 56%

Q: `COc1cc(C(=O)N2C(c3nccs3)C(C(=O)N(OC)C(C)c3ccccc3)CC2(CC(C)C)C(=O)OC(C)(C)C)ccc1C(C)(C)C` (stereo not given) was tested. Which Inhibition did it give?
A: 92%

Q: Which Inhibition does the source give for `O=C(Nc1cccc(CN2CCCN(Cc3ccsc3)CC2)c1)c1ccc(-c2ccccc2)cc1.O=C(O)C(F)(F)F` here?
A: 11%

Q: For `CNC(=O)Cc1ccc(C(=O)Nc2cccc(-c3cccc(-c4nc5cccc(C)c5[nH]4)c3)c2)cc1`, which Inhibition is on record?
A: 53%

Q: `O=C(O)C(F)(F)F.O=C(c1cccs1)N(Cc1cccc(-c2ccc(CNCCc3ccccc3)cc2)c1)C1CCN(Cc2ccccc2)CC1` was tested. Which Inhibition did it give?
A: 76%

Q: With `COc1ccc(O)cc1Cc1cnc2nc(N)nc(N)c2c1C` as the compound, how does the Inhibition read?
A: 97%

Q: For `CNS(=O)(=O)c1ccc(NC(=O)c2cc(-c3cccnc3)nc3ccc(Br)cc23)cc1`, which Inhibition is on record?
A: 55%

Q: With `CCOC(=O)NCCSC(C)(C)[C@H](NC(=O)[C@H](Cc1cc2ccccc2s1)[C@H](CC)N(O)C=O)C(=O)Nc1nccs1` as the compound, how does the Inhibition read?
A: 98%

Q: For `COc1ccc(CNC2CCN(C)CC2)cc1-c1ccc(S(=O)(=O)NC2CCC2)c(F)c1.O=C(O)C(F)(F)F`, which Inhibition is on record?
A: 97%

Q: How did the Inhibition turn out when `Cc1[nH]c(C)c(-c2ccc(Br)cc2)c(=O)c1Cl` was run?
A: 77%

Q: For `CCNc1cc(C(=O)N[C@@H](Cc2ccccc2)[C@H](O)CNC2CCC(F)(F)CC2)c(F)c(N2CCCCS2(=O)=O)c1.O=CO`, which Inhibition is on record?
A: 97%

Q: How did the Inhibition turn out when `Oc1ccc2ccccc2c1C=NNc1nc(=Nc2ccccc2)[nH]c(=Nc2ccccc2)[nH]1` was run?
A: 73%

Q: `Cc1ccc(NS(=O)(=O)c2ccc(C(C)N3CCC(N4CCCCC4)CC3)cc2)cc1C` (stereo not given) was tested. Which Inhibition did it give?
A: 82%

Q: For `CS(=O)(=O)c1ccc(-c2cnc(N)c(-c3cccc(CO)c3)c2)cc1`, which Inhibition is on record?
A: 51%

Q: With `CCN(CC1CCN(CC2(O)CCOCC2)CC1)c1cc(C)nc(Nc2ccc(Cl)cc2)n1` as the compound, how does the Inhibition read?
A: 99%

Q: `CCCCCc1cc(OC(=O)CCCN(CC)CC)c2c(c1)OC(C)(C)C=C2C1=CCN(Cc2ccc3ccccc3c2)CC1` was tested. Which Inhibition did it give?
A: 92%

Q: With `CC(=O)Nc1ccc(C(=O)Nc2cccc(-c3ccc(-c4nc5cc(F)ccc5[nH]4)s3)c2)cn1` as the compound, how does the Inhibition read?
A: 97%

Q: How did the Inhibition turn out when `Cc1cc(C=C2SC(=Nc3ccccc3)N(C3CCCC3)C2=O)c(C)n1-c1ccc(Cl)cc1` was run?
A: 70%

Q: Which Inhibition does the source give for `CCN(CC)CCN(Cc1ccc(-c2ccc(C(F)(F)F)cc2)cc1)C(=O)Cn1c(CCc2ccccc2F)nc(=O)c2ccccc21.O=C(O)C(O)C(O)C(=O)O` here?
A: 54%

Q: With `O=C(Nc1ccc(Cn2ncc(N3CCCNCC3)c(Cl)c2=O)cc1)Nc1ccc(OCc2ccccc2)cc1.O=C(O)C(F)(F)F` as the compound, how does the Inhibition read?
A: 32%

Q: Which Inhibition does the source give for `Cl.Clc1cnc2ccc3c(c2c1CCN1CCC(NCc2cc4c(cn2)OCCO4)CC1)OCCO3` here?
A: 18%

Q: `CCC[C@@H]([C@@H](CC1CCCCC1)C(=O)N[C@H](C(=O)Nc1nccs1)[C@H](C)O)N(O)C=O` was tested. Which Inhibition did it give?
A: 75%

Q: Which Inhibition does the source give for `Cl.O=C(NC1CCC(CCN2Cc3ccc(Br)cc3C2)CC1)c1cccc(-c2cccnc2)c1` (stereo not given) here?
A: 73%

Q: How did the Inhibition turn out when `Cc1cccc2nc(-c3ccc(-c4cccc(CNCCCNS(C)(=O)=O)c4)cc3)[nH]c12.O=C(O)C(F)(F)F` was run?
A: 5%

Q: `CCCCCN1CCC(NS(=O)(=O)c2cccc(C(=O)Nc3ccc(C(F)(F)F)cc3)c2)C1.O=C(O)C(F)(F)F` (stereo not given) was tested. Which Inhibition did it give?
A: 5%

Q: How did the Inhibition turn out when `Br.Oc1ccc(CNCCCCCCNCCc2ccc(Cl)cc2)cc1O` was run?
A: 7%

Q: With `Cn1ccc2c3c(N)nc(N)nc3ccc21` as the compound, how does the Inhibition read?
A: 17%

Q: For `O=C(Nc1cc(C(F)(F)F)cc(C(F)(F)F)c1)c1cc(C(F)(F)F)cc(C(F)(F)F)c1`, which Inhibition is on record?
A: 86%
